Assay results published in the supplement of paper PMC10849652.
Of roughly 7,900 targets only a part is listed; those with a hit were picked by preference. About 0.6% of all pairs of compound and target were hits.

compound: Cc1ccc(C(=O)N(CCCN)[C@@H](c2nc3cc(Cl)ccc3c(=O)n2Cc2ccccc2)C(C)C)cc1 [ispinesib]; assay: log2 fold change, soluble protein after heating vs DMSO (PISA); higher = thermal stabilisation; K562 cells, 10 uM, 30 min; active = over 0.2 and 3.5 SD of the protein, either way, in both replicates (recomputed)
Summary of the method: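 Aliquots of K562 cells (2×10^6 cells/mL) treated with 10 μM compound for 30 min were heated for 3 min over 48°C-58°C. After pooling and extraction in PBS with 0.5% NP-40 at 4°C, soluble protein from a 21,000xg, 90 min spin was quantified by TMTpro 16plex LC-MS/MS with channel sums equalised. Thermal stability is expressed against control samples, from duplicates, as a log2 fold change.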

Sequence of UniProt Q04637 (Q04637 whole entry, looked up): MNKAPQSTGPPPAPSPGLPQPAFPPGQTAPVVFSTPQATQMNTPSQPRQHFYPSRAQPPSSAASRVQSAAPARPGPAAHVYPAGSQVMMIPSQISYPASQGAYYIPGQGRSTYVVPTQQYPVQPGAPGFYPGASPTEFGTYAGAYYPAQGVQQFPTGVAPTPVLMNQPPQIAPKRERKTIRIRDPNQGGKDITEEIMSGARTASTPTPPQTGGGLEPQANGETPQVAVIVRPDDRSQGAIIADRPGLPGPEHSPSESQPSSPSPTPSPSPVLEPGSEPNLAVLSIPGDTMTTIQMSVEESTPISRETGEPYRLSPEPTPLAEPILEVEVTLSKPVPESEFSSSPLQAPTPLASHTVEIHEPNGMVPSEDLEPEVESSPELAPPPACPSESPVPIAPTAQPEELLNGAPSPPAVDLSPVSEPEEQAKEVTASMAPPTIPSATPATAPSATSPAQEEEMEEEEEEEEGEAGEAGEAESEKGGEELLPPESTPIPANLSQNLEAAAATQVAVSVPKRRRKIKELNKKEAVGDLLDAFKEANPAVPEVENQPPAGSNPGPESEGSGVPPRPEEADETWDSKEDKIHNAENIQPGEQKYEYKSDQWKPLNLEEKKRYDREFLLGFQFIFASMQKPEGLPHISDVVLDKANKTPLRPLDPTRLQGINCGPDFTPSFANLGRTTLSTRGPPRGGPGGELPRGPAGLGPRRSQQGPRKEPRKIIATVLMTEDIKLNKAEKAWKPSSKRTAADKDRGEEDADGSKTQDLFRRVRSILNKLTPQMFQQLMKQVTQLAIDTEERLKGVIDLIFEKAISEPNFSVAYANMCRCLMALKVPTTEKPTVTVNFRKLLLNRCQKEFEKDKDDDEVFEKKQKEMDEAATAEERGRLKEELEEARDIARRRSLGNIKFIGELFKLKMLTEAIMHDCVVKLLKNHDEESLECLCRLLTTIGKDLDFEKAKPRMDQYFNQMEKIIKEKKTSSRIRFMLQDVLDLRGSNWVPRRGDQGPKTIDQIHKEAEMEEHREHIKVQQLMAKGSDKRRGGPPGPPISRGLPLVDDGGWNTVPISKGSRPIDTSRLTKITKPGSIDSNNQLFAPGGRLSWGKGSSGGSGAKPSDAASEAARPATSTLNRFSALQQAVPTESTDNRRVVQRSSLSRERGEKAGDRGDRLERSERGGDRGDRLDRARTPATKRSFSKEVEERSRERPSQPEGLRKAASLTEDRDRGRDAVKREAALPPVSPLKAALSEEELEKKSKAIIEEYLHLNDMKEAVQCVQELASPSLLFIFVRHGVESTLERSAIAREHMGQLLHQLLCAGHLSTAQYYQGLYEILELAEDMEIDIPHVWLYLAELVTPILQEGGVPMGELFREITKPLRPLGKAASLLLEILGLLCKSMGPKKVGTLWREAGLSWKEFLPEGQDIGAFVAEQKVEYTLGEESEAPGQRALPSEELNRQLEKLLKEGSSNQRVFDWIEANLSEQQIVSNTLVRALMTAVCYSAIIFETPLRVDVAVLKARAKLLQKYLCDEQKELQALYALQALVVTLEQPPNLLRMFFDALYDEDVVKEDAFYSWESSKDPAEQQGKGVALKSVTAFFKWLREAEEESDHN
Sequence of UniProt Q9C073 (Q9C073 whole entry, looked up): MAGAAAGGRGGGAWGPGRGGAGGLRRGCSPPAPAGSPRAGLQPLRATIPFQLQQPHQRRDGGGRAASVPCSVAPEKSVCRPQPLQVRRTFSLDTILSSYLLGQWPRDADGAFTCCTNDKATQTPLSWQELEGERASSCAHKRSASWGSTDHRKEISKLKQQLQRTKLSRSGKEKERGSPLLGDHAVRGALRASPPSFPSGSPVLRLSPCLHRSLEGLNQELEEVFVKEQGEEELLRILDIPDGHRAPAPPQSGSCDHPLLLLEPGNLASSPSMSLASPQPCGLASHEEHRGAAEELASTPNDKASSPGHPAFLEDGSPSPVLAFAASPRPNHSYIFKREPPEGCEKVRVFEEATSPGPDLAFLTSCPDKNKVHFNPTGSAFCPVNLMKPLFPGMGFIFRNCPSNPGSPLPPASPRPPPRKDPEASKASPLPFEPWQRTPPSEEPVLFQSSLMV
Sequence of UniProt P00374 (P00374 whole entry, looked up): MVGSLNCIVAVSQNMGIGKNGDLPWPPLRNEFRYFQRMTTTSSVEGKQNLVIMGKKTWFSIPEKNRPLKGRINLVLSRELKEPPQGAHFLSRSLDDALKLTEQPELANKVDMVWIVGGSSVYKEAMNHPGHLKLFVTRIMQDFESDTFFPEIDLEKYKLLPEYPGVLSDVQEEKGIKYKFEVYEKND
Sequence of UniProt Q8N6R0 (Q8N6R0 whole entry, looked up): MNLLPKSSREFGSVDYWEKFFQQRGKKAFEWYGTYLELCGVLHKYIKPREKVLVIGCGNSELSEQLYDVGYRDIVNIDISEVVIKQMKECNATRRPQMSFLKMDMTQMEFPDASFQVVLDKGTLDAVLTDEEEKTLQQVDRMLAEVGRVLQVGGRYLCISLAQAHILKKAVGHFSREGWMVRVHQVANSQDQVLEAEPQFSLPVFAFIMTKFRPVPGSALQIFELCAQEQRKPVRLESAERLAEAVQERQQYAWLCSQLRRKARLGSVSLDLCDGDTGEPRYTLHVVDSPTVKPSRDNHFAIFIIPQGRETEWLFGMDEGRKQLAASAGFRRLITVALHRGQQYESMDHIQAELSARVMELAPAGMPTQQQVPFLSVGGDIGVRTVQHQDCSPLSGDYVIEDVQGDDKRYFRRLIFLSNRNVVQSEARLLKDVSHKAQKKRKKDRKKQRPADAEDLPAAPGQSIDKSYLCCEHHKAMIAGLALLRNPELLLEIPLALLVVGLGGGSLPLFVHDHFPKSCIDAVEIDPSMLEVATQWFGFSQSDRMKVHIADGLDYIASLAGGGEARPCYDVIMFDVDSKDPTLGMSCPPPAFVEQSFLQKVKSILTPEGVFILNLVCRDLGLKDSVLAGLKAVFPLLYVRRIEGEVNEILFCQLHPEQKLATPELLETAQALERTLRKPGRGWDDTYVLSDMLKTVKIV
Sequence of UniProt Q9NX74 (Q9NX74 whole entry, looked up): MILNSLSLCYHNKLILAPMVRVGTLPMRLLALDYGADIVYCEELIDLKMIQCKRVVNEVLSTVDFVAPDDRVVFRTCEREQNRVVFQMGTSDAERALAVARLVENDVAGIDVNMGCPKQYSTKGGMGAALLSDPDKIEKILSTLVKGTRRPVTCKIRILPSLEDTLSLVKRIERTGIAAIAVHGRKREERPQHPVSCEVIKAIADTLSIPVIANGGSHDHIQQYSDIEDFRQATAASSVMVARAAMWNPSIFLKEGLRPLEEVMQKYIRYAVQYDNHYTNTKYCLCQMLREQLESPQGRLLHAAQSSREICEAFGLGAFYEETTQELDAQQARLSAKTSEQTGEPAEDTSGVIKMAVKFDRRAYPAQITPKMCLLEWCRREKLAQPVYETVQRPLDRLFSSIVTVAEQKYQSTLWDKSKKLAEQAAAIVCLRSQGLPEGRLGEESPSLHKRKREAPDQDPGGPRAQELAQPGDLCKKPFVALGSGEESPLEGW
Sequence of UniProt O60610 (O60610 whole entry, looked up): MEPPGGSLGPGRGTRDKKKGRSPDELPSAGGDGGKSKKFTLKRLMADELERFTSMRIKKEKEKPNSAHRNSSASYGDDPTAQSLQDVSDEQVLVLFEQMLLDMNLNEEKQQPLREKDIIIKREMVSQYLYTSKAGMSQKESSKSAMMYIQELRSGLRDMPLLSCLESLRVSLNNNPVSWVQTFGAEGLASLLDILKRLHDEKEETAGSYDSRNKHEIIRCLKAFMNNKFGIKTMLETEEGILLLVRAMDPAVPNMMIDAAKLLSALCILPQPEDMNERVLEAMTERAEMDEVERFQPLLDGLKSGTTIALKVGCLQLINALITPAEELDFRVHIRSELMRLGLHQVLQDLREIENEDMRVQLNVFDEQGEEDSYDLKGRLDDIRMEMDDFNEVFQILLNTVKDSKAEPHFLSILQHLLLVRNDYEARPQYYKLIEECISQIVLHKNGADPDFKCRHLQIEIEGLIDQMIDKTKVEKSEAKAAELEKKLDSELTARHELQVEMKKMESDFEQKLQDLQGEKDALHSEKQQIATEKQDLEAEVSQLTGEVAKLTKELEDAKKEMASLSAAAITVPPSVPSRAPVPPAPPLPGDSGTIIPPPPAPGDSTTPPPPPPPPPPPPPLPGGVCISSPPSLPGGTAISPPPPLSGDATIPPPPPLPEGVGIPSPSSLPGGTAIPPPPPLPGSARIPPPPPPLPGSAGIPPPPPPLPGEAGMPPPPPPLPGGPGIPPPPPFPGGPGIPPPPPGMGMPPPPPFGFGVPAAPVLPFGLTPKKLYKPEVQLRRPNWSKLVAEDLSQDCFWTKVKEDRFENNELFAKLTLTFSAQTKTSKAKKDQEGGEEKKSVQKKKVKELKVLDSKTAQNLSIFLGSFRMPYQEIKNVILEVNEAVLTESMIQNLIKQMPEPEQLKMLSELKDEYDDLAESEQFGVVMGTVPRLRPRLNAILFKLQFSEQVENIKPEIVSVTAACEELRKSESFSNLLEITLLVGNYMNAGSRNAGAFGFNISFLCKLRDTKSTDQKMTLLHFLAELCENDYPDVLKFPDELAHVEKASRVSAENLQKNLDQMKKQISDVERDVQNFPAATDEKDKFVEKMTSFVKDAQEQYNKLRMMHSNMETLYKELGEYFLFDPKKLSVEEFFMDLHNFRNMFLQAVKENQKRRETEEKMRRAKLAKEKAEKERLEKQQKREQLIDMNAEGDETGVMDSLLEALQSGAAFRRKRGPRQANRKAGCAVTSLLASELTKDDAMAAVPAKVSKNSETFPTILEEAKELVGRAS
Sequence of UniProt Q9NXW2 (Q9NXW2 whole entry, looked up): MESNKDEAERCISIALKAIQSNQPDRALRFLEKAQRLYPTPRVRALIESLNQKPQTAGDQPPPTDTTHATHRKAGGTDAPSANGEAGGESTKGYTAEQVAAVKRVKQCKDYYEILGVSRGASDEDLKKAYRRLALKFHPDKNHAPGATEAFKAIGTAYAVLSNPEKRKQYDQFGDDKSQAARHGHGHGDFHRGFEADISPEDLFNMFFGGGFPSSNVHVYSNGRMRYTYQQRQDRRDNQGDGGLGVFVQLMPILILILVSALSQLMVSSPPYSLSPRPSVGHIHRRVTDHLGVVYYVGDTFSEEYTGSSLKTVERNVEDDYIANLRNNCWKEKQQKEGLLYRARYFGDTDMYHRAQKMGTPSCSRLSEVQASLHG

Target | log2 fold change
DOCK8 (UniProt Q8NF50) | -0.402 (inactive)
EEF1B2 (UniProt P24534) | -0.024 (inactive)
CTSL (UniProt P07711) | -0.199 (inactive)
DNM2 (UniProt P50570) | -0.01 (inactive)
EIF2AK1 (UniProt Q9BQI3) | -0.024 (inactive)
DIAPH1 (UniProt O60610) | -0.089 (inactive)
DUS2 (UniProt Q9NX74) | 0.097 (inactive)
ERCC2 (UniProt P18074) | -0.045 (inactive)
DYNC1LI2 (UniProt O43237) | -0.026 (inactive)
DYNC1I2 isoform 5 (UniProt Q13409) | 0.028 (inactive)
DIP2A (UniProt Q14689) | 0.01 (inactive)
DMXL1 (UniProt Q9Y485) | -0.217 (inactive)
DDOST (UniProt P39656) | 0.13 (inactive)
DHFR (UniProt P00374) | -0.207 (inactive)
CUX1 isoform 3 (UniProt P39880) | -0.101 (inactive)
DNAJB12 (UniProt Q9NXW2) | -0.227 (active)
CTSV (UniProt O60911) | -0.453 (active)
EFCAB14 (UniProt O75071) | -0.004 (inactive)
EXOC5 (UniProt O00471) | -0.342 (active)
DUS3L (UniProt Q96G46) | 0 (inactive)

Target | log2 fold change
EFL1 (UniProt Q7Z2Z2) | -0.018 (inactive)
DYRK1A isoform 2 (UniProt Q13627) | -0.059 (inactive)
FAF2 (UniProt Q96CS3) | -0.011 (inactive)
ETNK1 (UniProt Q9HBU6) | 0.059 (inactive)
EIF4G1 isoform 8 (UniProt Q04637) | -0.324 (inactive)
DNAH5 (UniProt Q8TE73) | 0.057 (inactive)
EEA1 (UniProt Q15075) | -0.22 (active)
DBT (UniProt P11182) | 0.009 (inactive)
FAM118A (UniProt Q9NWS6) | 0.034 (inactive)
CUX1 isoform 2 (UniProt Q13948) | -0.008 (inactive)
DNAH11 (UniProt Q96DT5) | -0.125 (inactive)
EXOSC10 (UniProt Q01780) | -0.441 (inactive)
CYBA (UniProt P13498) | -0.488 (active)
FADS1, A0A0A0MR51 | -0.252 (active)
FAM117A (UniProt Q9C073) | 0.024 (inactive)
EEF1AKNMT (UniProt Q8N6R0) | -0.072 (inactive)
CYP51A1 (UniProt Q16850) | 0.117 (inactive)
FAM83D (UniProt Q9H4H8) | 0.064 (inactive)
DNTTIP2 (UniProt Q5QJE6) | -0.093 (inactive)
EED, A0A5F9ZI63 | 0.019 (inactive)
